Where “and” joins values, the source holds several entries; their conditions need not be identical. Equal values may be shown once. Records with an inconclusive call do not appear. More than one record can exist for a structure, and the calls need not agree. Calls of active or inactive are those of the source. The calls were made as follows, unless noted: active = hit-call score of the fitted dose curve at least 0.9, where 1 is the maximum; inactive = score below 0.9.
What was measured:
[1] = read-out: Collagen I, COL1A1 (gene 1277); test: BSK_MyoF_CollagenI: BioMAP Diversity Plus: MyoF Assay for Collagen I Biomarker Activity (AID 2284238); conditions: primary human lung fibroblasts
Method in brief: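 Measured by ELISA: Collagen I from human lung fibroblasts 24 h after compound addition, analysed for signal gain with DMSO as baseline; overt toxicity read from SRB staining of parallel cultures at the same time.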

[2] = read-out: Collagen III, COL3A1 (gene 1281); test: BSK_MyoF_CollagenIII: BioMAP Diversity Plus: MyoF Assay for Collagen III Biomarker Activity (AID 2284239); conditions: primary human lung fibroblasts
Method in brief: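 Multiplexed cell assay in lung fibroblasts, harvested at 24 h post-dose. Collagen III detected by ELISA, with positive-direction fitting relative to DMSO vehicle.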

[3] = read-out: Interleukin 17F (IL17F), IL17F (gene 112744); test: BSK_BT_xIL17F: BioMAP Diversity Plus: BT Assay for Interleukin 17F (IL17F) Biomarker Activity (AID 2284243); conditions: primary human B cells with PBMC
Method in brief: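 Luminex readout of IL-17F secretion, 24 h; cells: human B cells with PBMC; positive-direction analysis, DMSO control.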

[4] = read-out: Actin alpha 1 (ACTA1), ACTA1 (gene 58); test: BSK_MyoF_ACTA1: BioMAP Diversity Plus: MyoF Assay for Actin alpha 1 (ACTA1) Biomarker Activity (AID 2284244); conditions: primary human lung fibroblasts
Method in brief: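 Lung fibroblasts, human primary, 24 h compound exposure → a-SMA ELISA. Positive-direction fit vs DMSO control.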

[5] = read-out: Interleukin 2 (IL2), IL2 (gene 3558); test: BSK_BT_xIL2: BioMAP Diversity Plus: BT Assay for Interleukin 2 (IL2) Biomarker Activity (AID 2284245); conditions: primary human B cells with PBMC
Method in brief: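 B cell + PBMC co-culture (human primary), compound added, 24 h incubation; secreted IL-2 measured multiplexed on Luminex xMAP; gain-of-signal fit vs DMSO.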

[6] = read-out: Collagen IV, COL4A1 (gene 1282); test: BSK_MyoF_CollagenIV: BioMAP Diversity Plus: MyoF Assay for Collagen IV Biomarker Activity (AID 2284247); conditions: primary human lung fibroblasts
Method in brief: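 Steps: dose human lung fibroblasts; culture 24 h; quantify Collagen IV by ELISA; fit increase versus DMSO control. Parallel SRB total-protein staining (0.1% SRB after 10% TCA fixation, 560 nm) tracks overt cytotoxicity.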

[7] = read-out: Monokine induced gamma interferon (MIG), CXCL9 (gene 4283); test: BSK_KF3CT_MIG: BioMAP Diversity Plus: KF3CT Assay for Monokine induced gamma interferon (MIG) Biomarker Activity (AID 2284248); conditions: primary human keratinocytes with fibroblasts
Method in brief: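 MIG in dosed human skin co-cultures was measured by ELISA at 24 h, relative to DMSO.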

[8] = read-out: Vascular cell adhesion molecule 1 (VCAM1), VCAM1 (gene 7412); test: BSK_BF4T_VCAM1: BioMAP Diversity Plus: BF4T Assay for Vascular cell adhesion molecule 1 (VCAM1) Biomarker Activity (AID 2284249); conditions: primary human bronchial epithelial cells with fibroblasts
Method in brief: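 Human bronchial epithelial cell and dermal fibroblast co-culture exposed 24 h. VCAM-1 measured by ELISA; parallel SRB total-protein staining for cytotoxicity. Fitted in positive direction relative to DMSO.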

[9] = read-out: Collagen I, COL1A1 (gene 1277); test: BSK_hDFCGF_CollagenI: BioMAP Diversity Plus: hDFCGF Assay for Collagen I Biomarker Activity (AID 2284250); conditions: primary human foreskin fibroblasts
Method in brief: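 Human skin primary fibroblasts dosed with test chemical, harvested at 24 h, Collagen I quantified by ELISA; parallel SRB staining (0.1% SRB after 10% TCA fixation, 560 nm) tracked cytotoxicity.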

[10] = read-out: Interferon-inducible T-cell alpha chemoattractant (ITAC), CXCL11 (gene 6373); test: BSK_hDFCGF_ITAC: BioMAP Diversity Plus: hDFCGF Assay for Interferon-inducible T-cell alpha chemoattractant (ITAC) Biomarker Activity (AID 2284251); conditions: primary human foreskin fibroblasts
Method in brief: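 Fibroblasts (human foreskin, primary) are treated with chemical, cultured 24 h, then assayed for I-TAC by ELISA. Overt toxicity is checked in parallel cultures by sulforhodamine B staining of total protein at the same time point.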

[11] = read-out: Plasminogen activator inhibitor-1 (PAI1), SERPINE1 (gene 5054); test: BSK_KF3CT_PAI1: BioMAP Diversity Plus: KF3CT Assay for Plasminogen activator inhibitor-1 (PAI1) Biomarker Activity (AID 2284252); conditions: primary human keratinocytes with fibroblasts
Method in brief: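 ELISA read-out of PAI-1 taken 24 h after chemical treatment of a human skin primary co-culture of keratinocytes and foreskin fibroblasts. Increases over DMSO-treated wells defined activity.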

[12] = read-out: Monocyte Chemoattractant Protein-1 (MCP1), CCL2 (gene 6347); test: BSK_IMphg_MCP1: BioMAP Diversity Plus: IMphg Assay for Monocyte Chemoattractant Protein-1 (MCP1) Biomarker Activity (AID 2284253); conditions: primary human endothelial cells with macrophages
Method in brief: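 Human venular endothelial cells co-cultured with macrophages; MCP-1 measured by ELISA 24 hours post-dose and fitted against DMSO. Cytotoxicity monitored by SRB total-protein staining in parallel cultures.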

[13] = read-out: Interleukin-8 (IL8), CXCL8 (gene 3576); test: BSK_KF3CT_IL8: BioMAP Diversity Plus: KF3CT Assay for Interleukin-8 (IL8) Biomarker Activity (AID 2284254); conditions: primary human keratinocytes with fibroblasts
Method in brief: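 Using parallel SRB-stained cultures to flag overt toxicity, the study quantified IL-8 by ELISA in human keratinocyte–foreskin fibroblast co-cultures 24 h after dosing, with DMSO as negative control and baseline.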

[14] = read-out: Plasminogen activator inhibitor-1 (PAI1), SERPINE1 (gene 5054); test: BSK_MyoF_PAI1: BioMAP Diversity Plus: MyoF Assay for Plasminogen activator inhibitor-1 (PAI1) Biomarker Activity (AID 2284256); conditions: primary human lung fibroblasts
Method in brief: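 In this multiplexed primary-cell system, fibroblasts from human lung received compound for 24 h before ELISA detection of PAI-1; overt toxicity was checked by SRB (0.1%, TCA-fixed, 560 nm) in parallel wells.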

CD69, CD69 (gene 969) = test: BSK_IMphg_CD69: BioMAP Diversity Plus: IMphg Assay for CD69 Biomarker Activity (AID 2284257); conditions: primary human endothelial cells with macrophages
Method in brief: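 Human venular endothelial cells co-cultured with macrophages; CD69 quantified by ELISA 24 h after compound addition. Activity fitted in the positive direction relative to DMSO baseline; cytotoxicity tracked in parallel cultures via SRB total-protein staining.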

[15] = read-out: Eotaxin 3, CCL26 (gene 10344); test: BSK_BF4T_Eotaxin3: BioMAP Diversity Plus: BF4T Assay for Eotaxin 3 Biomarker Activity (AID 2284258); conditions: primary human bronchial epithelial cells with fibroblasts
Method in brief: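 Co-culture of human bronchial epithelial cells and dermal fibroblasts, exposed to chemicals for 24 h versus DMSO. Eotaxin-3 quantified by ELISA; cytotoxicity checked in parallel cultures by sulforhodamine B total-protein staining.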

[16] = CCTE_Mundy_HCI_hNP1_Casp3_7: CCTE's Caspase-Glo 3/7 Assay in human neuroprogenitor cells for Apoptosis, Mundy Lab (AID 2284240)
Method in brief: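 Apoptosis is scored by activated caspase-3/7 luminescence in WA09-derived neural progenitor cells, measured 26.5 h after chemical dosing. Values represent gain of signal relative to DMSO vehicle.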

[17] = CCTE_Mundy_HCI_hNP1_CellTiter: CCTE's Cell Titer-Glo 2 Assay in human neuroprogenitor cells for Viability, Mundy Lab (AID 2284241; active = hit-call score of the fitted dose curve at least 0.9, where 1 is the maximum)
Method in brief: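 Human neural progenitor cells (hNP1, WA09-derived) were plated on poly-L-ornithine/laminin and grown 40 to 44 hours at 37 °C, 5% CO2 before chemical addition. Twenty-four hours later, ATP was measured by CellTiter-Glo luminescence; loss of signal versus DMSO indicates reduced viability.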

Measured: AC50

O=C(O)CCC(F)(F)C(F)(F)C(F)(F)C(F)(F)C(F)(F)F
inactive: [1] | [2] | [3] | [4] | [5] | [6] | [7] | [8] | [9] | [10] | [11] | [12] | [13] | [14] | CD69, CD69 (gene 969) | [15]
active: [10] 2.04 µM

COc1cc(OC)nc(NC(=O)NS(=O)(=O)Nc2ccccc2C(=O)N(C)C)n1
inactive: [1] | [2] | [3] | [4] | [5] | [6] | [14]

O=C(CC(=O)C(F)(F)C(F)(F)C(F)(F)F)c1cccs1
inactive: [16] | [17] | [4] | [6] | [7] | [9] | [10] | [11] | [13] | [14]
active: [1] 17.8 µM and 7.76 µM | [2] 8.37 µM and 7.86 µM | [3] 23.2 µM and 25.1 µM | [4] 7.95 µM | [5] 55.6 µM and 46.2 µM | [6] 8.25 µM | [8] 20.6 µM and 19.3 µM | [9] 8.04 µM | [10] 7.8 µM | [11] 18.7 µM | [12] 27.7 µM and 25.5 µM | CD69, CD69 (gene 969) 30 µM | [15] 12.8 µM and 13 µM

O=C(NO)c1ccccc1
inactive: [1] | [2] | [4] | [6] | [14]
active: [3] 19.2 µM | [5] 19.2 µM

Cc1cccc2c1ccc1ccccc12
inactive: [1] | [2] | [4] | [5] | [6] | [14]
active: [3] 20 µM

O=C(O)C(F)(F)OC(F)(F)C(F)(F)OC(F)(F)C(F)(F)OC(F)(F)C(F)(F)C(F)(F)C(F)(F)F
inactive: [4] | [5] | [6] | [13]
active: [1] 9.61 µM and 5.9 µM | [2] 6.08 µM and 4.89 µM | [3] 49.6 µM and 47 µM | [4] 4.11 µM | [5] 44.9 µM | [7] 29.6 µM and 27.5 µM | [8] 7.4 µM and 6.87 µM | [9] 30 µM | [10] 11.1 µM and 11.3 µM | [11] 15.9 µM and 18.7 µM | [12] 38.2 µM and 24 µM | [14] 14.6 µM and 13.3 µM | CD69, CD69 (gene 969) 40.2 µM and 24.2 µM | [15] 7.32 µM and 7.02 µM

CN(CCO)S(=O)(=O)C(F)(F)C(F)(F)C(F)(F)C(F)(F)C(F)(F)C(F)(F)C(F)(F)C(F)(F)F
inactive: [2] | [3] | [4] | [5] | [6] | [7] | [8] | [10] | [11] | [12] | [13] | [14] | CD69, CD69 (gene 969) | [15]
active: [1] 1.82 µM and 2.36 µM | [3] 1.93 µM | [9] 1.65 µM and 879 nM | [11] 0.0715 µM | [13] 1.42 µM

O=C(O)CCC(F)(F)C(F)(F)C(F)(F)C(F)(F)C(F)(F)C(F)(F)F
active: CD69, CD69 (gene 969) 13.6 µM | [15] 2.88 µM
inactive: [1] | [2] | [3] | [4] | [5] | [6] | [7] | [8] | [9] | [10] | [11] | [12] | [13] | [14] | CD69, CD69 (gene 969) | [15]
